Hits are enriched below; roughly 7.8% of the tested compounds scored in any of these assays.
HCV inhibitor: blocks hepatitis C virus; AID 651820; Potency, µM (doses to about 41.8 µM), usual class: inhibitors; Huh7.5.1 HCVcc-Cre infection, luciferase reporter, 44 h; 340,000 compounds, 3.4% hits; active = well fitted inhibition curve with a large enough effect; inconclusive = small, poorly fitted or top-dose-only effect, or another doubt; inactive = no such curve, though single readings can be large or run the other way
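Reporter virus HCVcc-Cre (~0.5 moi) infects cells exposed to compound; seeding density 1,000 cells/well with 4 h settling beforehand. Luminescence, 15 sec read, taken 44 h post-infection following a 15 min RT substrate incubation.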
Vaccinia Venus: inhibitors of vaccinia virus (Venus reporter); Vaccinia virus Venus reporter expression, fluorescence; Potency, µM (titrated, usually from 36.5 µM), most hits filed as inhibitors; 330,000 compounds, 0.46% hits; calls by dose curve; tested in A549 cells; also: nearly all actives have a fitted effect of over 30% in size
HCMV antiviral: human cytomegalovirus inhibition; HFF cells, HCMV-luciferase reporter, 72 h; active compounds read low; activity change, negative = inhibition, % at 57.5 µM; AID 1259415; 410,000 compounds, 4.5% hits; in the data active = activity change below about -60%; inconclusive = no clear call, values can overlap the other calls; inactive = above about -39%
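Two compound doses tested in HFFs infected with HCMV-luciferase, MOI 1 PFU/cell, 72 h at 37C. Lysate luminescence read with OneGlo; data normalized against buffer-only and 10uM Salinomycin inhibitor controls.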
VACV mCherry inh: vaccinia inhibition (mCherry reporter); Vaccinia virus mCherry reporter infection, fluorescence; AID 720579; Potency, µM (highest dose often 36.5 µM), hits mostly inhibitors; 310,000 compounds, 0.63% hits; calls by dose curve; tested in A549 cells; also: nearly all actives have a fitted effect of over 35% in size
Lassa entry inh: inhibitors of Lassa virus binding or cell entry. Lassa virus pseudotype entry inhibition, cell reporter. Potency, µM (doses to about 37.9 µM), actives largely listed as inhibitors. 300,000 compounds, 1.2% hits; calls by dose curve; tested in HEK293 cells; also: nearly all actives have a fitted effect of over 50% in size
MARV entry inh: Marburg virus entry inhibition. Marburg virus pseudotyped entry inhibition, cell reporter. 300,000 compounds, 1.8% hits. Potency, µM (highest dose often 37.8 µM), hits mostly inhibitors. AID 540276; calls by dose curve; tested in HEK293 cells
Numbers stand for hits; 0 = inactive; ? = inconclusive; - = no result shown; + = active, no number; ! = not active in a repeat.

SMILES	HCV inhibitor	Vaccinia Venus	HCMV antiviral	VACV mCherry inh	Lassa entry inh	MARV entry inh
COc1ccc(/C=C/c2cc(C(F)(F)F)[nH]c(=O)n2)cc1OC	0	?	-95	?	?	0
O=C(CSc1nnc(-c2ccc(O)cc2)n1Cc1ccco1)c1cccs1	0	-	0	-	0	0
FC(F)(F)c1cc(CO[C@H]2CCCN[C@H]2c2ccccc2)cc(C(F)(F)F)c1	-	-	-	-	-	14µM
CCOC(=O)N1CCN(c2nc(CN3CCCCC3CCO)nc3c(C)cccc23)CC1 (centres undefined)	-	0	-	0	-	-
COc1ccc(/C=N/Nc2cc(C)nc3c(C)cccc23)cc1	13µM	-	0	-	-	-
CC(C)CSc1nnc(CNC(=O)c2ccccn2)n1C	-	0	-	0	-	-
O=C(c1ccccc1)N1CCOC12CCN(c1ncc(C(F)(F)F)cc1Cl)CC2	0	0	-61	-	?	0
Cc1cccc(OCC(=O)Nc2ccc3c(c2)nc(CCN2CCN(C)CC2)n3C)c1	0	-	?	-	0	0
COc1ccc2[nH]c3c(c2c1)CCN1C(=O)N([C@@H](C)C(=O)NCc2c(F)cccc2Cl)C(=O)[C@]31C	?	0	0	0	-	-
Cc1c(NC(=O)c2cc(-n3cnnc3)ccc2Cl)cccc1-c1nc2ccccc2o1	?	0	0	?	0	0
C=C(c1nc2ccccc2s1)C1Cc2cccc3c2N(CCC3)C1 (centres undefined)	-	0	-	0	-	-
COc1cc2c(cc1OC)CN(c1nc(CN3CCCCC3)nc3sc4c(c13)CCCC4)CC2	22µM	0	0	0	?	?
CCOc1cc(/C=N/NC(N)=O)cc(Br)c1OCC(=O)Nc1ccccc1C	?	0	0	0	0	11.2µM
CCn1c2ccccc2c2cc(/C(C)=N/O)ccc21	10µM	0	0	0	0	?
COc1cc(C(=O)NCCc2c[nH]c3ccccc23)ccc1OCc1c(C)noc1C	0	0	0	0	7.94µM	0
Cc1ccc(Cn2c(C(=O)NCc3ccccc3Cl)cc3sccc32)cc1	-	0	0	0	0	0
Nc1c(CC(=O)O)cccc1C(=O)c1ccc(Br)cc1	-	-	0	-	-	-
CCOC(=O)c1cc(CC)sc1/N=C/C1C(=O)CCCC1=O	0	0	0	0	0	0
COc1ccccc1N1CCN(c2ccc(-c3nc(-c4ccccc4)no3)cc2[N+](=O)[O-])CC1	-	0	0	0	0	?
O=C(CC1CC1)N1CC(=O)N2[C@@H](CO)[C@@H](c3ccc(Br)cc3)[C@@H]2C1	-	-	0	-	-	-
COc1ccccc1-n1cnnc1SCC(=O)NC1CCCCC1	0	-	-83	-	-	-
Cc1ccc(S(=O)(=O)Nc2cccc(-c3cn4ccsc4n3)c2)cc1	?	?	?	-	4.5µM	?
CCc1ccccc1NC(=O)CSc1nc2c(oc3ccccc32)c(=O)n1C	-	0	0	0	-	?
CCOc1ccccc1/C=C/c1onc(C)c1S(=O)(=O)N1CCC(C(=O)N(CC)CC)CC1	?	0	+!	0	?	-
Cc1ccc(NC(=O)C2CCCN(c3ncnc4c3nc3n4CCCCC3)C2)cc1F (centres undefined)	-	0	0	0	0	-
SMILES	HCV inhibitor	Vaccinia Venus	HCMV antiviral	VACV mCherry inh	Lassa entry inh	MARV entry inh
COCCCN1C(=O)c2oc3ccccc3c(=O)c2C12C(=O)N(C)c1ccccc12 (centres undefined)	-	0	0	0	0	0
Cc1cnc(C(=O)OCc2ccc(C#N)cc2)cn1	0	0	0	0	0	0
O=C(NCCc1ccccc1)c1cc2ccccc2oc1=O	0	-	-103	-	-	-
Cc1cccc(NC(=O)Cn2nc(N3CCN(c4ccccc4)CC3)ccc2=O)c1C	-	0	0	0	?	-
Cc1nonc1OCCCNc1ccc([N+](=O)[O-])cc1Cl	0	0	-78	0	0	0
O=C(Nc1ccc(Br)cn1)c1cnn2c1NC(=C1CC1)C=C2C(F)F	-	0	-	0	-	-
CCCCn1c(=O)c2oc3ccccc3c2n(Cc2cccc(F)c2)c1=O	-	0	0	0	0	-
Cc1ccc2c(C)nc(/N=C(\N)NC(=O)N3c4ccccc4Sc4ccccc43)nc2c1	?	0	?	0	0	?
Cc1ccc(NC(=O)O/N=C/c2c(C)nn(C(C)(C)C)c2C)cc1Cl	0	0	-86	0	?	?
C[C@@H]1CN(Cc2ccc3c(c2)CN(C(=O)CN2CCOc4ccccc4C2)CCO3)C[C@H](C)O1	-	0	-	0	-	-
Cc1ccc(-n2c(=O)c3c(c4cc(C)ccc4n3C)n(Cc3ccc(F)cc3)c2=O)cc1	-	0	0	0	0	-
Cc1ccc(NC(=O)CN2C(=O)CC(c3ccc(F)cc3)=Nc3ccccc32)cc1F	-	?	-81	?	0	-
COc1c(OC(C)=O)ccc(/C=C/c2ccc3cccc(OC)c3n2)c1[N+](=O)[O-]	?	?	0	?	0	?
O=C(c1cccc(S(=O)(=O)N2CCCC2)c1)N1CCN(c2ccccc2)CC1	?	0	0	?	0	?
CCc1nc2cc(C(=O)N(C)CC3CCCN(C)C3)cc(NC(=O)c3ccccc3OC)c2n1C (centres undefined)	-	0	-	0	-	-
Cc1c(/C(O)=C2/C(=O)C(=O)N(Cc3cccnc3)C2c2ccccn2)cnn1-c1ccccc1 (centres undefined)	0	0	-76	0	0	?

Source: PubChem BioAssay (National Center for Advancing Translational Sciences (NCATS))
